Experimental data taken from PubChem BioAssay AID624330 (Southern Research Specialized Biocontainment Screening …, 2012).
Out of some 340,000 compounds screened, about 2,100 (0.62%) were called active. Only a sample is shown. Entries with a potency or affinity are not part of this list. A number with no mark means an inactive call.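 How the source made its calls: active means first-screen hits whose inhibition reached a set limit at any dose in the follow-up dose series; inconclusive means inhibition above the set first-screen limit but never retested; inactive means the rest.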

Molecular target: Rac GTPase-activating protein 1 (Homo sapiens) (UniProt Q9H0H5)
Sequence (Q9H0H5 whole entry, looked up): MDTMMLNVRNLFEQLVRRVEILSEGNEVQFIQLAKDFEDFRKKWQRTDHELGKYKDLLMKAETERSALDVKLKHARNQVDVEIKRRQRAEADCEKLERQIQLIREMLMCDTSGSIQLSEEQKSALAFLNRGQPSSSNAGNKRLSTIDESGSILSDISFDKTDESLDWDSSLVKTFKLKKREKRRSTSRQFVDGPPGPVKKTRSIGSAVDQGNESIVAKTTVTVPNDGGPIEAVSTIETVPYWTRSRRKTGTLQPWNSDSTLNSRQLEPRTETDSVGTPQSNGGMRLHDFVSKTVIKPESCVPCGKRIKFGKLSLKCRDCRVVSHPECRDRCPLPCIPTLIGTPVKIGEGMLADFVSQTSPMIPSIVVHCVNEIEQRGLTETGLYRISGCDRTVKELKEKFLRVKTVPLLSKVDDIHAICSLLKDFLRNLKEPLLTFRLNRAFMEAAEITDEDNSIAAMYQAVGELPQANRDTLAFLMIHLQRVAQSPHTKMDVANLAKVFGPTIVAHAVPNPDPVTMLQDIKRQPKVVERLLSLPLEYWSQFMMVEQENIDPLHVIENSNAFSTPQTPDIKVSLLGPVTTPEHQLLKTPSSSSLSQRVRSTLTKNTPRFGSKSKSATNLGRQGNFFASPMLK
Test: MgcRacGAP GTPase-activating activity inhibitors, confirmation, biochemical, ADP Hunter fluorescence, primary and confirmatory (AID 624330);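 further: fluorescence reports GDP produced by GAP-driven GTP hydrolysis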
Settings: MgcRacGAP-stimulated Rac1 GTP hydrolysis, at 30 µM, stronger effect = higher value, GST-tagged Rac1 F28L mutant substrate

SMILES	inhibition
CCOc1ccc(-c2csc(NC(=O)c3cccc(N4C(=O)CCC4=O)c3)n2)cc1	1.94%
COc1ccc(Cl)cc1NC(=O)NN1CCN(C)CC1	9.05%
COc1cccc(-c2c(C(=O)N/N=C(\C)c3ccco3)nnn2-c2nonc2N)c1	3.24%
Cc1nnc(C)n1/N=C/c1cccc([N+](=O)[O-])c1	0.71%
O=[N+]([O-])c1ccc(/C=N/n2c(-c3cccnc3)n[nH]c2=S)cc1	14.5%
Cc1nnc(C)n1/N=C/c1cccs1	17.6%
Cc1ccc(/C=N/n2c(C)nnc2C)s1	5.21%
Cc1ccc(-c2n[nH]c(=S)n2/N=C/c2cccs2)cc1	25.8%
C(=N\N=C\c1cccs1)/c1cccs1	3.75%
c1cncc(-c2nnc3n2N=C(c2cccs2)CS3)c1	7.37%
S=c1[nH]nc(-c2cccnc2)n1/N=C/c1ccc(Br)s1	8.12%
O=C(CCNC(=O)c1ccco1)NCc1ccc(C(=O)O)cc1	10.3%
O=C(NCc1cccnc1)c1ccc([N+](=O)[O-])cc1	6.96%
CC1(C)CC(=O)C2=C(C1)NC(SCC(N)=O)=C(C#N)C21CCCCC1	7.26%
Cc1ccccc1OCCn1cnc2c(N)ncnc21	-13%
CC(C)Oc1ccc(OCCn2c(S(=O)(=O)O)nc3c(N)ncnc32)cc1	2.7%
CCOc1ccc(OCCn2c(S(=O)(=O)O)nc3c(N)ncnc32)cc1	12.6%
Cc1ccccc1OCCn1c(S(=O)(=O)O)nc2c(N)ncnc21	9.98%
CN1CCN(C(=O)CSc2cc(=O)n(C)c3ccccc23)CC1	6.45%
CCOC(=O)N1CCC(NC(=O)C(CC(C)C)NC(=O)C2CCCCC2)CC1 (configuration not stated)	9.57%
Cc1ccc(S(=O)(=O)N2CCC(C(=O)NCCc3ccccn3)CC2)cc1	-0.14%

SMILES	inhibition
COc1ccc(Br)cc1/C=C/C(=O)NC(=S)Nc1ccc(Cl)c(C(=O)O)c1	6.62%
COc1ccc(/C=C2\SC(N)=NC2=O)cc1Cl	1.73%
COc1cc(/C=C2\SC(N)=NC2=O)cc(Br)c1O	29.2%
COc1ccc(Br)cc1C(=O)NC(=S)Nc1ccc(Cl)c(C(=O)O)c1	5.62%
COc1cc(/C=C2/SC(=S)N(Cc3ccccc3)C2=O)cc(Cl)c1O	10%
COc1cc(/C=C2\SC(c3ccccc3)=NC2=O)cc(Cl)c1O	27.3%
CC1CCCCN1C(=O)c1ccc(CS(=O)(=O)Cc2ccccc2)cc1 (configuration not stated)	8.5%
CCN1CCN(C(=O)c2[nH]c3ccc(OC)cc3c2C)CC1	6.11%
Cc1ccc(S(=O)(=O)NCCc2c[nH]c3ccccc23)cc1	4.49%
COc1ccc(CCNC(=O)CCn2c(=O)c3cccn3c3ccc(F)cc32)c(OC)c1OC	12.9%
O=C1NCC(COc2cccc3ccccc23)O1 (configuration not stated)	-1.12%
Cn1c(O)c(N=NC(=O)CNC(=O)c2cccnc2)c2ccccc21	4.23%
CCN1C[C@@H]2[C@@H]3C(=O)N(Cc4ccccc4)C(=O)[C@@H]3[C@](C)(C1=O)N2C(=O)c1ccc(Br)cc1	7.24%
O=C(CNC(=O)c1ccc(Br)o1)Nc1ccc(F)c(S(=O)(=O)N2CCOCC2)c1	5.58%
Clc1ccc(/C=N/N2CCCCC2)cc1	7.04%
Clc1ccc(C=NN2CCCCCC2)cc1	-2.87%
CCOc1ccc(NC(=O)C(C)Oc2ccccc2C(=O)Nc2ccc(C)c(Cl)c2)cc1 (configuration not stated)	5.67%
CC1(NC(=O)NCc2ccccc2)CCS(=O)(=O)C1 (configuration not stated)	10.2%
O=C(c1cccc(Cl)c1)N1CCC(c2nc3ccccc3[nH]2)CC1	9.71%
O=C1C(c2c(O)[nH]c3ccccc23)=Nc2ccccc21	8.12%
O=NC1=C(c2c(O)[nH]c3ccccc23)CCCC1	5.2%

SMILES	inhibition
Cc1ccc(NC(=O)COc2nc(C)cs2)cc1	4.7%
CC(=O)C[C@H](O)CC(=O)[C@H]1OC(=O)CC/C=C\Cc2ccccc21	5.25%
COc1ccc(CNCc2ccccc2C(F)(F)F)cc1	29.7%
COc1cc(CNCc2ccc(C)cc2)cc(OC)c1OC	22.2%
COc1cc(CNCc2ccc(OC)c(OC)c2OC)cc(OC)c1	15.6%
COc1cc(CNCc2cccc3ccccc23)cc(OC)c1	25.2%
CCCCn1c(N)c(N(CC(C)C)C(=O)c2cccc(S(=O)(=O)N(C)c3ccccc3)c2)c(=O)[nH]c1=O	5.29%
CCOC(=O)CC(NC(=O)c1ccccc1)c1ccc(OC)cc1 (configuration not stated)	3.97%
COCCNC(=O)c1cccc(OC2CCN(Cc3ccccc3OCCO)CC2)c1	11.3%
O=C(NC(=S)N1CCCCCC1)c1ccccc1	2.51%
COc1cc2oc(-c3ccc(O)cc3)cc(=O)c2c(O)c1OC	18.1%
COc1c(O)cc2oc(-c3ccc(O)cc3)cc(=O)c2c1O	10.2%
CS(=O)(=O)N(Cc1ccco1)CC(O)Cn1cc(C=O)c2ccccc21 (configuration not stated)	8.31%
COc1ccc(Cl)cc1NC(=O)CN(C)C1CCS(=O)(=O)C1 (configuration not stated)	6.99%
CCN(CC(=O)Nc1cc(C)c(Cl)cc1OC)CC(=O)NC1CCS(=O)(=O)C1 (configuration not stated)	8.4%
COCCNC(=O)CSc1ncnc2sc(-c3ccccc3)cc12	6.39%
COCCn1c(=NC(=O)c2ccc(S(=O)(=O)N3CCOCC3)cc2)sc2cc(S(N)(=O)=O)ccc21	8.39%
FC(F)(F)c1cnc2c(-c3ccc(Cl)cc3Cl)noc2c1	10.7%
CO/N=C/C(C(C)=O)C(=O)Nc1ccc(Cl)cc1Cl (configuration not stated)	1.68%
CC(=O)c1cccc(NC(=O)Nc2c(C)nn(C)c2C)c1	6.89%
